Literature values, collected in PubChem BioAssay AID977611.
Among all 3,900 compounds or so, about 3,900 (100%) were called active. Cut-off not given; nearly all actives show Kd up to about 4200 µM. The set was probably picked from earlier hits. Some of the results follow.

Assay: PubChem AID 977611
Conditions: PDB protein-ligand complexes, literature Kd

CNC(=O)C[C@H](C)O[P+](O)(O)OC
Kd (protein: Lysozyme C, PDB entry 4tun): 3.87 µM (active)

CC(=O)N[C@H]1[C@H]([C@H](O)[C@H](O)CO)O[C@@H](C(=O)O)C[C@@H]1O
Kd (protein: hemagglutinin with F95Y mutation of influenza virus B/Lee/40(F95Y mutant), PDB entry 4nrk): 0.024 µM (active)
Kd (protein: hemagglutinin with F95Y mutation of influenza virus B/Lee/40, PDB entry 4nrl): 0.0024 µM (active)

CC(=O)N[C@H]1[C@H]([C@H](O)[C@H](O)CO)O[C@@](O[C@H]2[C@@H](O)[C@@H](CO)O[C@@H](O[C@H]3[C@H](O)[C@@H](O)[C@@H](O)O[C@@H]3CO)[C@@H]2O)(C(=O)O)C[C@@H]1O
Kd (protein: Carbohydrate binding domain from Streptococcus pneumoniae NanA sialidase, PDB entry 4c1w): 0.00039 µM (active)

CC(=O)N[C@H]1[C@H]([C@H](O)[C@H](O)CO)O[C@@](OC[C@H]2O[C@@H](O)[C@H](O)[C@@H](O)[C@H]2O)(C(=O)O)C[C@@H]1O
Kd (protein: H5 (VN1194) Influenza Virus Haemagglutinin, PDB entry 4bgx): 17000 µM (active)
Kd (protein: Hemagglutinin HA1, PDB entry 4kon): 0.33 µM (active)
Kd (protein: Hemagglutinin(mutant form), PDB entry 4k67): 372 µM (active)
Kd (protein: Hemagglutinin, PDB entry 4k64): 1000 µM (active)
Kd (protein: Telomeric repeat-binding factor 2, PDB entry 4lkk): 1.2 µM (active)
Kd (protein: neuraminidase, PDB entry 4gzx): 645 µM (active)

CO[C@]1(C(=O)O)C[C@H](O)[C@@H](NC(=O)CO)[C@H]([C@H](O)[C@H](O)CO)O1
Kd (protein: Outer capsid protein VP4, PDB entry 3tay): 420 µM (active)

CC(=O)N[C@H]1[C@H]([C@H](O)[C@H](O)CO)O[C@@](O)(C(=O)O)C[C@@H]1O
Kd (protein: hemagglutinin, PDB entry 4lkh): 1000 µM (active)

CC(=O)N[C@@H]1[C@@H](O[C@@H]2O[C@@H](C)[C@@H](O)[C@@H](O)[C@@H]2O)[C@H](O[C@@H]2O[C@H](CO)[C@H](O)[C@H](O[C@]3(C(=O)O)C[C@H](O)[C@@H](NC(C)=O)[C@H]([C@H](O)[C@H](O)CO)O3)[C@H]2O)[C@@H](CO)O[C@@H]1O
Kd (PDB entry 4dxg): 0.087 µM (active)

CC(=O)N[C@H]1[C@H]([C@H](O)[C@H](O)CO)O[C@@](O[C@@H]2[C@@H](O)[C@H](O)O[C@H](CO)[C@@H]2O)(C(=O)O)C[C@@H]1O
Kd (protein: Hemagglutinin(mutant form), PDB entry 4k66): 554 µM (active)

CC(=O)N[C@@H]1[C@@H](O)[C@H](O[C@@H]2O[C@H](CO)[C@H](O)[C@H](O[C@]3(C(=O)O)C[C@H](O)[C@@H](NC(C)=O)[C@H]([C@H](O)[C@H](O)CO)O3)[C@H]2O)[C@@H](CO)O[C@H]1O
Kd (protein: Hemagglutinin, PDB entry 4k63): 60 µM (active)
Kd (protein: Neuraminidase, PDB entry 4gzw): 30 µM (active)
Kd (protein: hemagglutinin, PDB entry 4lkg): 0.16 µM (active)
Kd (protein: hemagglutinin, PDB entry 4lkj): 0.2 µM (active)

CC(=O)N[C@H]1[C@H](O[C@@H]2[C@@H](O)[C@H](O)O[C@H](CO)[C@@H]2O)O[C@H](CO)[C@@H](O[C@@H]2O[C@H](CO)[C@H](O)[C@H](O[C@]3(C(=O)O)C[C@H](O)[C@@H](NC(C)=O)[C@H]([C@H](O)[C@H](O)CO)O3)[C@H]2O)[C@@H]1O
Kd (protein: Hemagglutinin HA1, PDB entry 4kom): 0.1 µM (active)

CC(=O)N[C@H]1[C@H]([C@H](O)[C@H](O)CO)O[C@@](O[C@H]2[C@@H](O)[C@@H](CO)O[C@@H](O[C@H]3[C@H](O)[C@@H](O)[C@H](O)O[C@@H]3CO)[C@@H]2O)(C(=O)O)C[C@@H]1O
Kd (protein: Human galectin-3 CRD K176L mutant, PDB entry 4lbl): 11 µM (active)
Kd (protein: wildtype Human galectin-3 CRD, PDB entry 4lbo): 1.7 µM (active)

O=C(NC[C@@H](COC(=O)c1cc(O)c(O)c(O)c1)OC(=O)c1cc(O)c(O)c(O)c1)Oc1cccc(C(F)(F)F)c1
Kd (protein: Plasminogen activator inhibitor 1, PDB entry 4g8o): 0.022 µM (active)
Kd (protein: Plasminogen activator inhibitor-1, PDB entry 4g8r): 0.022 µM (active)

C[C@H]1N[C@@H]2[C@@H](O)[C@H](O)[C@@H](CO)O[C@@H]2S1
Kd (protein: BETA-N-ACETYLHEXOSAMINIDASE, PDB entry 4az5): 1.02 µM (active)
Kd (protein: BETA-N-ACETYLHEXOSAMINIDASE, PDB entry 4azc): 1.38 µM (active)

CN1Cc2c(ccc3c2OCO3)-c2ccc3cc4c(cc3c21)OCO4
Kd (protein: Chitinase A(W275G mutant), PDB entry 3as0): 28 µM (active)
Kd (protein: Chitinase A, PDB entry 3arv): 2.3 µM (active)

N[C@@H](CCC(=O)N[C@@H](CSCCN(CCCl)c1ccc(CCCC(=O)O)cc1)C(=O)NCC(=O)O)C(=O)O
Kd (protein: Glutathione S-transferase A1, PDB entry 4hj2): 2950 µM (active)
